Experimental findings from PubChem BioAssay (NCATS) are described below.

Results filed as inconclusive are left out. Activity calls are given as the source filed them. Unless noted, calls follow the shape of the dose curve; as a rule, active = well fitted curve in the direction sought with a large enough effect; inconclusive = small, poorly fitted or top-dose-only effect, or another doubt; inactive = no such curve, though single readings can be large; an effect the other way counts as inactive or inconclusive.

Assay [1] is described as follows: qHTS Assay for Lipid Storage Modulators (AID 1519; calls by dose curve; as to activity change, negative = inhibition: % is scaled to controls: 0 for no effect and ±100 for the full control effect). The following applies: Drosophila S3 cells, BODIPY lipid droplet/cell ratio, laser cytometry, cells loaded with oleic acid; for activity change, negative = inhibition: at 57.5 µM (top of the series). The method in brief:
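Cells seeded at 5,000 per well were treated with compounds over a concentration series and loaded with oleic acid (400 uM, as added). Lipid droplet fluorescence (488 nm excitation, 500-530 nm channel) was read by laser-scanning cytometry and normalized to 20 uM Triacsin C.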
(In general: In qHTS, concentration-response curves come from the screen itself.)

Assay [2] concerns the target ATP-dependent 6-phosphofructokinase (Trypanosoma brucei brucei) (UniProt O15648). Put plainly: qHTS Assay to Find Inhibitors of T. brucei phosphofructokinase: hit validation (AID 492961).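 Also: luminescence reports ADP formed as PFK phosphorylates fructose-6-phosphate with ATP; % is scaled to controls: 0 for no effect and ±100 for the full control effect.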 The following applies: T. brucei PFK, ADP-Glo luminescence; series mostly up to 24.3 µM. The method in brief: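 Reaction: 0.1 M triethanolamine pH 8.0, 5 mM MgCl2, F6P 0.5 mM, ATP 0.1 mM, PFK 1.25 nM, 45 min RT. Read-out: ADP-Glo luminescence. Analysis: concentration-response fits, classed by r2 and efficacy.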

The target in assay [3] is Luciferin 4-monooxygenase (Photinus pyralis) (UniProt P08659). In words: Biochemical firefly luciferase enzyme assay for NPC (AID 624030).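 Also: purified P. pyralis luciferase at 10 nM with luciferin and ATP substrate; 0% = DMSO and -100% = full luciferase inhibition by PTC124 control; nearly all actives have a fitted effect of over 70% in size.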 Conditions: purified P. pyralis luciferase, luminescence, 5 min; series mostly up to 24.9 µM. The method in brief:
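Counter-screen for direct inhibition of the luciferase enzyme by approved-drug library compounds, run at 10 nM enzyme in 50 mM Tris acetate (final). Luminescence was read within 5 min of enzyme-buffer addition and normalized to PTC124 versus DMSO (0%).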

Assay [4] is described as follows: qHTS profiling for inhibitors of Plasmodium falciparum proliferation (AID 504749). Also: potency is read from the fitted curve at half-maximal effect.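 As to activity, negative = inhibition: 0% = DMSO vehicle and full inhibition = artemisinin control.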 As to all read-outs here: nearly all actives have a fitted effect of over 60% in size. Conditions: P. falciparum in erythrocytes, SYBR Green DNA, 72 h; for activity, negative = inhibition: at 28.7 µM (top of the series). Summed up: (§1)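 Fluorescence of SYBR Green-bound parasite DNA, read at 485/535 nm, served as the growth measure. Infected erythrocytes were cultured with compound 72 h; artemisinin (0.29 uM) and DMSO wells defined the normalization range.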

The next assay deals with AS120. The description is as above. Conditions: P. falciparum in erythrocytes, SYBR Green DNA, 72 h; series mostly up to 12.8 µM. Summed up:
as §1

The test system of a further assay is C2A. Described as above. Conditions: P. falciparum in erythrocytes, SYBR Green DNA, 72 h; series mostly up to 12.8 µM. Summed up: as §1
A further assay concerns CP191. The assay is described as above. Conditions: P. falciparum in erythrocytes, SYBR Green DNA, 72 h; series mostly up to 12.8 µM. Summed up:
as §1

In a further assay the test system is CP217. Described as above. The following applies: P. falciparum in erythrocytes, SYBR Green DNA, 72 h; series mostly up to 12.8 µM. Summed up: as §1
The test system of another assay is CP305. The description is as above. The following applies: P. falciparum in erythrocytes, SYBR Green DNA, 72 h; series mostly up to 12.8 µM. The method in brief: as §1
In a further assay the test system is ECU. Described as above. The following applies: P. falciparum in erythrocytes, SYBR Green DNA, 72 h; series mostly up to 12.8 µM. The method in brief: as §1
In another assay the test system is N140. The description is as above. The following applies: P. falciparum in erythrocytes, SYBR Green DNA, 72 h; series mostly up to 12.8 µM. Summed up: as §1
For a further assay, the system named is TAB165. The assay is described as above. Conditions: P. falciparum in erythrocytes, SYBR Green DNA, 72 h; series mostly up to 12.8 µM. The method in brief:
as §1

For assay [5], the target named is Ubiquitin carboxyl-terminal hydrolase 1 (Homo sapiens) (UniProt O94782). Put plainly: Inhibitors of USP1/UAF1: Pilot qHTS (AID 504865). Also: nearly all actives have a fitted effect of over 35% in size. Also: potency is read from the fitted curve at half-maximal effect.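 As to activity change, negative = inhibition: rhodamine fluorescence freed from ubiquitin-rhodamine substrate followed over time; top concentration of the series differs between compounds; % is scaled to controls: 0 for no effect and ±100 for the full control effect.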 Conditions: purified USP1/UAF1, Ub-rhodamine cleavage fluorescence; series mostly up to 114 µM. Summed up: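 USP1/UAF1 complex at 1 nM preincubated 15 min at room temperature with compound, then Ub-Rho substrate added at 150 nM final. Fluorescence (480/540 nm) read kinetically in 50 mM HEPES pH 7.8, 0.5 mM EDTA, 1 mM TCEP, 0.1 mg/ml BSA, 0.01% Tween-20.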

The test system of the next assay is CP329. Put plainly: qHTS profiling for inhibitors of Plasmodium falciparum proliferation (AID 504749). Also: nearly all actives have a fitted effect of over 60% in size. Also: potency is read from the fitted curve at half-maximal effect.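 As to activity, negative = inhibition: 0% = DMSO vehicle and full inhibition = artemisinin control.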 The following applies: P. falciparum in erythrocytes, SYBR Green DNA, 72 h; series mostly up to 12.8 µM. The method in brief: as §1
In the next assay the test system is FAB9. The assay is described as above. Conditions: P. falciparum in erythrocytes, SYBR Green DNA, 72 h; series mostly up to 12.8 µM. Summed up:
as §1

The next assay has as its system PC15. Described as above. The following applies: P. falciparum in erythrocytes, SYBR Green DNA, 72 h; series mostly up to 12.8 µM. Summed up:
as §1

Another assay relates to PC49. The assay is described as above. The following applies: P. falciparum in erythrocytes, SYBR Green DNA, 72 h; series mostly up to 12.8 µM. Summed up: as §1
[6] abbreviates: measured here: cell count channel max response.
The mark [7] stands for this setting: measured here: lipid channel max response.

Sequence of ATP-dependent 6-phosphofructokinase (Trypanosoma brucei brucei) (O15648 whole entry, looked up): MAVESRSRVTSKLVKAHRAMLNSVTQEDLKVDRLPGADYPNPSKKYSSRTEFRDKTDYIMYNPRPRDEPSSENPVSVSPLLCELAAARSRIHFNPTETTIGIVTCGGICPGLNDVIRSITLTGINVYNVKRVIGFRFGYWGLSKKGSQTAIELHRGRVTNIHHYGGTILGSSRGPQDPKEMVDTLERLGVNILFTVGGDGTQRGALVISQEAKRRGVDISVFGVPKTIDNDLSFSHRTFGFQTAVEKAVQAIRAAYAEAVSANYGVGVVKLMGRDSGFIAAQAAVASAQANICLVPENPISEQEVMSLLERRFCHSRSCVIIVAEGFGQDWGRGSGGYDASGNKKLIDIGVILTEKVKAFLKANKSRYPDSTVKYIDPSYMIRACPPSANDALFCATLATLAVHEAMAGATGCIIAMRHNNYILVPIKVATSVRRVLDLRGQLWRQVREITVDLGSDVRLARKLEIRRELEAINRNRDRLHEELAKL
Sequence of Luciferin 4-monooxygenase (Photinus pyralis) (P08659 whole entry, looked up): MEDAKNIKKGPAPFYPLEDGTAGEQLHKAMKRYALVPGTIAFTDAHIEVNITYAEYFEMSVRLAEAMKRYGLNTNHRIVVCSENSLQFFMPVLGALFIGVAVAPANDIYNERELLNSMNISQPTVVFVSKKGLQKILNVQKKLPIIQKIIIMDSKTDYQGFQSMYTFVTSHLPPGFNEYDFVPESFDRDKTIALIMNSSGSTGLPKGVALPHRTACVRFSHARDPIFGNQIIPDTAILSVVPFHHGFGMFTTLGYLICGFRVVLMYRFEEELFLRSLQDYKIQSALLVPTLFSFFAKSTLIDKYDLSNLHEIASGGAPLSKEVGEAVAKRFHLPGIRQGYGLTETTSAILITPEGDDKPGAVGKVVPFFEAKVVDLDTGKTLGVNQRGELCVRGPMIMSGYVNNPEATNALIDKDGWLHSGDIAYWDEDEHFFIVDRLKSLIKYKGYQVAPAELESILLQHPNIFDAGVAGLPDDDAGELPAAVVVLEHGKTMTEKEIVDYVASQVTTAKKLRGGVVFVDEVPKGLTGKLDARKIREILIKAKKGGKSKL
Sequence of Ubiquitin carboxyl-terminal hydrolase 1 (Homo sapiens) (O94782 whole entry, looked up): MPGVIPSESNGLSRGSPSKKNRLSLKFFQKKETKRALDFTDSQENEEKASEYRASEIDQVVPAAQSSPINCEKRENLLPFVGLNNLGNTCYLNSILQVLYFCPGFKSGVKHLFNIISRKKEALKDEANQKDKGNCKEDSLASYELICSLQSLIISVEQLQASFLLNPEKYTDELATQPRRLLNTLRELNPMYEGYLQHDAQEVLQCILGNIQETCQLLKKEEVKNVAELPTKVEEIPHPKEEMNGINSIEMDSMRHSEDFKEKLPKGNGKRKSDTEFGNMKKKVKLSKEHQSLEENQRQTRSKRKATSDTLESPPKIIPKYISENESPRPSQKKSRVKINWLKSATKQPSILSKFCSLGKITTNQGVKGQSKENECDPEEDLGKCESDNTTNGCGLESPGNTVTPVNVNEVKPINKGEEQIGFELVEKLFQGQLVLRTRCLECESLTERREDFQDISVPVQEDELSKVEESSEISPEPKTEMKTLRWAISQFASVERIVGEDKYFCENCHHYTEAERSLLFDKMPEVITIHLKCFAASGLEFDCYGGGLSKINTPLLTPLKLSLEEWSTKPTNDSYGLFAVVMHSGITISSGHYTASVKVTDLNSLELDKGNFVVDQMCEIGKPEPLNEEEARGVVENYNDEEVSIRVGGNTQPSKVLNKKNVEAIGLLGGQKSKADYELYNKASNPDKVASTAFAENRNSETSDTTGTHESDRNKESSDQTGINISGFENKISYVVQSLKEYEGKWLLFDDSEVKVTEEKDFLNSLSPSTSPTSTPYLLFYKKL

As for `COc1ccc2cc1Oc1ccc(cc1)CC1c3c(cc4c(c3Oc3cc5c(cc3OC)CCN(C)C5C2)OCO4)CCN1C` (configuration not stated), in assay [1], the activity change, negative = inhibition is 10.7% (inactive). Besides, the max response came to 5.9% in assay [1] (setting [6]) and 21% in assay [1] (setting [7]). Besides, the call in assay [2] was inactive. Moreover, in assay [3], the Potency result was “inactive”. The Potency in assay [4] (parasite line A) is 8.91 µM (active); in [4] (parasite line B), 10 µM (active); in the assay on AS120, 3.98 µM (active); in the assay on C2A, 11.2 µM (active); in the assay with CP191 it was 5.01 µM (active); with CP217, 8.91 µM (active). Besides, the Potency is 9.53 µM (active) in the assay on CP305, 8.91 µM (active) in the assay with ECU, 3.16 µM (active) in the assay with N140 and 3.98 µM (active) in the assay with TAB165.

Turning to `Cc1cc(O)c(C=O)c2c1C(=O)Oc1c(C)c(O)c3c(c1O2)C(O)OC3=O` (configuration not stated), the activity change, negative = inhibition in [1] is 13.7% (inactive). Moreover, the max response amounted to 7.17% in assay [1] (setting [6]) and 21% in assay [1] (setting [7]). Besides, the Potency in assay [5] was 39.8 µM (active).

Take `CC1CCC(C(C)C)C(=O)C1` (configuration not stated): in assay [1], the activity change, negative = inhibition is 1.11% (inactive). In addition, the max response amounted to 11.5% in [1] (setting [6]) and 14.2% in assay [1] (setting [7]). In addition, in assay [2], the outcome was inactive. In addition, the Potency result (in assay [5]; in [3]; with AS120; in the assay on C2A; in the assay on CP191; with CP217) was “inactive” in each case. In addition, the Potency entry in the assay on CP305, in the assay on CP329, with ECU, in the assay on FAB9, with N140 and in the assay on PC15 was “inactive” throughout. Besides, the Potency entry in the assay on PC49 and in the assay on TAB165 was “inactive” each time. Further, the activity, negative = inhibition in assay [4] (parasite line A) is 0.527% (inactive); in assay [4] (parasite line B), 15.7% (inactive).

For `COC1CC(O[C@H]2/C(C)=C/CC3CC(C[C@]4(CCC(C)C(C5CCCCC5)O4)O3)OC(=O)[C@H]3C=C(C)/C(=N/O)C4OC/C(=C\C=C\[C@@H]2C)[C@@]43O)OC(C)C1O` (some centres not stated), in assay [1], the activity change, negative = inhibition was -12.3% (inactive). The values for the max response in assay [1] (setting [6]) and in assay [1] (setting [7]) were 13.8% and -0.335%, respectively. In [2], the compound was called inactive. Moreover, the Potency result (in [3]; in the assay on CP305; in the assay on CP329; in the assay with PC15) was “inactive” in each case. Also, the Potency with CP191 is 10 µM (active).

With `CC(=O)OC1CCC2C3CCc4cc(O)ccc4C3CCC12C` (configuration not stated), the activity change, negative = inhibition in assay [1] was -1.06% (inactive). Further, the max response in [1] (setting [6]) was 7.54%; in [1] (setting [7]), 8.25%. In addition, the compound was classed as inactive in [2]. For the same compound, the Potency result (in assay [3]; with AS120; with C2A; in the assay with CP191; with CP217; in the assay on CP305) was “inactive” each time. In addition, the Potency entry in the assay on CP329, in the assay on ECU, in the assay with FAB9, with N140, with PC15 and with PC49 was “inactive” throughout. The Potency entry in the assay on TAB165 was “inactive”. In addition, the activity, negative = inhibition in [4] (parasite line A) was 6.77% (inactive); in assay [4] (parasite line B), 4.39% (inactive).

Turning to `CC(=O)N[C@H](CC(C)C)C(=O)O`, the activity change, negative = inhibition in assay [1] was 6.38% (inactive). Also, the max response in [1] (setting [6]) amounted to 8.9%; in [1] (setting [7]) it was 16.6%. Also, the result in [2] was inactive. For the same compound, the Potency result (in assay [5]; in assay [3]; in the assay with AS120; in the assay with C2A; with CP191; in the assay with CP217) was “inactive” each time. Further, the Potency result in the assay with CP305, in the assay with CP329, with ECU, in the assay with FAB9, with N140 and with PC15 was “inactive” in each case. In addition, the Potency entry in the assay with PC49 and in the assay on TAB165 was “inactive” each time. Also, the values for the activity, negative = inhibition in [4] (parasite line A) and in [4] (parasite line B) were -8.85% (inactive) and 9.6% (inactive), respectively.
